# Active and inactive are the calls of the source. How the source made its calls: active means hit-call score of the fitted dose curve at least 0.9, where 1 is the maximum; inactive means score below 0.9.
# What was measured:
# [1] = read-out: Vascular cell adhesion molecule 1 (VCAM1), VCAM1 (gene 7412); assay: BSK_hDFCGF_VCAM1: BioMAP Diversity Plus: hDFCGF Assay for Vascular cell adhesion molecule 1 (VCAM1) Biomarker Activity (AID 2283065); settings: primary human foreskin fibroblasts; actives raise or lower the signal;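 on AC50: VCAM-1 protein level quantified by ELISA after 24 h chemical exposure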
# Method in brief: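 Measured after 24 h chemical treatment of primary human skin fibroblasts, VCAM-1 was detected by ELISA and concentration-response analysed in both directions versus DMSO vehicle.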
# [2] = read-out: Plasminogen activator inhibitor-1 (PAI1), SERPINE1 (gene 5054); assay: BSK_hDFCGF_PAI1: BioMAP Diversity Plus: hDFCGF Assay for Plasminogen activator inhibitor-1 (PAI1) Biomarker Activity (AID 2283066); settings: primary human foreskin fibroblasts; actives raise or lower the signal
# Method in brief: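 Human skin fibroblast cultures receive chemical for 24 h before PAI-1 is measured by ELISA; signal changes are fitted bidirectionally against DMSO-treated wells.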
# [3] = read-out: Intercellular Adhesion Molecule 1 (ICAM1), ICAM1 (gene 3383); assay: BSK_KF3CT_ICAM1: BioMAP Diversity Plus: KF3CT Assay for Intercellular Adhesion Molecule 1 (ICAM1) Biomarker Activity (AID 2283067); settings: primary human keratinocytes with fibroblasts; actives raise or lower the signal
# Method in brief: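 Bidirectional curve fitting against a DMSO baseline was applied to ICAM-1 ELISA signal from primary human skin co-cultures harvested 24 h after treatment, with SRB staining of parallel wells for overt cytotoxicity.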
# [4] = BSK_KF3CT_SRB: Viability Assessment in the BioMAP Diversity Plus: KF3CT Assay (AID 2283069); settings: primary human keratinocytes with fibroblasts;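 further: total protein by sulforhodamine B staining as a cytotoxicity measure; read 24 h after compound addition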
# Method in brief: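 Cytotoxicity was gauged by SRB staining (0.1% SRB, 10% TCA fixation, 560 nm) of parallel cultures at 24 h. The cells were primary human skin keratinocytes co-cultured with fibroblasts, and activity was fitted in both directions against DMSO.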
# [5] = read-out: Interleukin-1 alpha (IL1a), IL1A (gene 3552); assay: BSK_KF3CT_IL1a: BioMAP Diversity Plus: KF3CT Assay for Interleukin-1 alpha (IL1a) Biomarker Activity (AID 2283070); settings: primary human keratinocytes with fibroblasts; actives raise or lower the signal
# Method in brief: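 IL-1a was detected by ELISA 24 h after chemical treatment of a co-culture of human skin keratinocytes and foreskin fibroblasts. Gain or loss of signal was fitted against the DMSO baseline.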
# [6] = read-out: TIMP metallopeptidase inhibitor 2 (TIMP2), TIMP2 (gene 7077); assay: BSK_KF3CT_TIMP2: BioMAP Diversity Plus: KF3CT Assay for TIMP metallopeptidase inhibitor 2 (TIMP2) Biomarker Activity (AID 2283071); settings: primary human keratinocytes with fibroblasts; actives raise or lower the signal
# Method in brief: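 Measurements come from ELISA detection of TIMP-2 at 24 hours in a dosed human keratinocyte and foreskin fibroblast co-culture. DMSO serves as negative control and baseline.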
# [7] = read-out: Transforming growth factor beta 1 (TGFb1), TGFB1 (gene 7040); assay: BSK_KF3CT_TGFb1: BioMAP Diversity Plus: KF3CT Assay for Transforming growth factor beta 1 (TGFb1) Biomarker Activity (AID 2283072); settings: primary human keratinocytes with fibroblasts; actives raise or lower the signal
# Method in brief: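 TGF-b1 ELISA on a 24 h dosed co-culture of human keratinocytes and foreskin fibroblasts; cytotoxicity tracked in parallel cultures by SRB staining.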
# [8] = read-out: C-C motif chemokine 2 (Homo sapiens) (UniProt P13500); assay: BSK_KF3CT_MCP1: BioMAP Diversity Plus: KF3CT Assay for Monocyte Chemoattractant Protein 1 (MCP1/CCL2) Biomarker Activity (AID 2283073); settings: primary human keratinocytes with fibroblasts; actives raise or lower the signal
# Method in brief: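 Biomarker MCP-1 is measured by ELISA in primary human keratinocytes co-cultured with foreskin fibroblasts, 24 h after chemical treatment; DMSO serves as the negative control and activity baseline.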
# [9] = read-out: Matrix Metallopeptidase 9 (MMP9), MMP9 (gene 4318); assay: BSK_KF3CT_MMP9: BioMAP Diversity Plus: KF3CT Assay for Matrix Metallopeptidase 9 (MMP9) Biomarker Activity (AID 2283074); settings: primary human keratinocytes with fibroblasts; actives raise or lower the signal;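 on AC50: MMP9 protein level quantified by ELISA in the co-culture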
# Method in brief: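 MMP-9 quantified by ELISA after 24 h chemical treatment of primary human skin keratinocyte/fibroblast co-cultures; gain or loss fitted against DMSO, with parallel SRB staining (0.1% SRB, 560 nm) for overt cytotoxicity.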
# [10] = read-out: urokinase plasminogen activator (uPA), PLAU (gene 5328); assay: BSK_KF3CT_uPA: BioMAP Diversity Plus: KF3CT Assay for urokinase plasminogen activator (uPA) Biomarker Activity (AID 2283075); settings: primary human keratinocytes with fibroblasts; actives raise or lower the signal
# Method in brief: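 ELISA read-out of uPA 24 h after dosing human skin keratinocytes co-cultured with foreskin fibroblasts. Signal change fitted both ways relative to DMSO; sulforhodamine B on parallel cultures marks overt cytotoxicity.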
# CD40, CD40 (gene 958) = assay: BSK_LPS_CD40: BioMAP Diversity Plus: LPS Assay for CD40 Biomarker Activity (AID 2283076); settings: primary human HUVEC with PBMC; actives raise or lower the signal
# Method in brief: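 Using a multiplexed primary human co-culture (umbilical vein endothelium plus PBMC), CD40 was read by ELISA 24 h after dosing, with cytotoxicity tracked by sulforhodamine B staining of parallel cultures and activity fitted bidirectionally versus DMSO.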
# [11] = read-out: E-selectin (Homo sapiens) (UniProt P16581); assay: BSK_LPS_Eselectin: BioMAP Diversity Plus: LPS Assay for Eselectin Biomarker Activity (AID 2283077); settings: primary human HUVEC with PBMC; actives raise or lower the signal
# Method in brief: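 Dose chemical onto LPS-driven HUVEC/PBMC co-culture; after 24 h, run ELISA for E-selectin; fit up- and down-going responses relative to DMSO control.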
# [12] = read-out: Interleukin-8 (IL8), CXCL8 (gene 3576); assay: BSK_LPS_IL8: BioMAP Diversity Plus: LPS Assay for Interleukin-8 (IL8) Biomarker Activity (AID 2283078); settings: primary human HUVEC with PBMC; actives raise or lower the signal
# Method in brief: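 In this LPS system, chemical-treated human umbilical vein endothelium/PBMC co-cultures were harvested at 24 h for IL-8 ELISA.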
# [13] = BSK_LPS_SRB: Viability Assessment in the BioMAP Diversity Plus: LPS Assay (AID 2283079); settings: primary human HUVEC with PBMC;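 further: total protein by sulforhodamine B absorbance as a cytotoxicity measure; measured one day after compound addition; fitted in both directions against DMSO so loss or gain of signal counts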
# Method in brief: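 Cytotoxicity endpoint in human endothelial–PBMC co-culture: 24 h exposure, then SRB (0.1%) staining, 560 nm read.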
# [14] = read-out: Interleukin-1 alpha (IL1a), IL1A (gene 3552); assay: BSK_LPS_IL1a: BioMAP Diversity Plus: LPS Assay for Interleukin-1 alpha (IL1a) Biomarker Activity (AID 2283080); settings: primary human HUVEC with PBMC; actives raise or lower the signal
# Method in brief: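 Primary human HUVEC and PBMC co-culture stimulated with LPS is dosed and harvested at 24 h. Both increases and decreases in ELISA-measured IL-1a are scored relative to DMSO.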
# [15] = read-out: Monocyte Chemoattractant Protein-1 (MCP1), CCL2 (gene 6347); assay: BSK_LPS_MCP1: BioMAP Diversity Plus: LPS Assay for Monocyte Chemoattractant Protein-1 (MCP1) Biomarker Activity (AID 2283081); settings: primary human HUVEC with PBMC; actives raise or lower the signal;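 on AC50: secreted MCP-1 protein quantified by ELISA in culture supernatant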
# Method in brief: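 Values derive from bidirectional fitting against DMSO of ELISA-measured MCP-1 in a human primary endothelial and mononuclear cell co-culture, 24 h after chemical addition under LPS activation.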
# [16] = BSK_LPS_PGE2: BioMAP Diversity Plus: LPS Assay for Prostaglandin E2 (PGE2) Biomarker Activity (AID 2283082); settings: primary human HUVEC with PBMC; actives raise or lower the signal;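 on AC50: secreted prostaglandin E2 measured by ELISA in LPS-stimulated co-culture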
# Method in brief: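 Primary human endothelial cells and blood mononuclear cells, co-cultured with LPS, receive test chemical; PGE2 ELISA follows at 24 h, with SRB-stained parallel cultures flagging cytotoxicity.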
# [17] = read-out: Tissue Factor, F3 (gene 2152); assay: BSK_LPS_TissueFactor: BioMAP Diversity Plus: LPS Assay for Tissue Factor Biomarker Activity (AID 2283084); settings: primary human HUVEC with PBMC; actives raise or lower the signal
# Method in brief: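 Read-out: CD142 ELISA, 24 h. System: LPS-driven human endothelial/PBMC co-culture. Analysis: up- or down-signal fitted against DMSO.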
# [18] = read-out: Macrophage colony-stimulating factor (MCSF), CSF1 (gene 1435); assay: BSK_LPS_MCSF: BioMAP Diversity Plus: LPS Assay for Macrophage colony-stimulating factor (MCSF) Biomarker Activity (AID 2283083); settings: primary human HUVEC with PBMC; actives raise or lower the signal
# Method in brief: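 Bidirectional fit versus DMSO of ELISA-measured M-CSF in co-cultured human umbilical vein endothelial cells and PBMC, sampled 24 h after dosing.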
# Chain of E-selectin (Homo sapiens) (P16581 whole entry, looked up): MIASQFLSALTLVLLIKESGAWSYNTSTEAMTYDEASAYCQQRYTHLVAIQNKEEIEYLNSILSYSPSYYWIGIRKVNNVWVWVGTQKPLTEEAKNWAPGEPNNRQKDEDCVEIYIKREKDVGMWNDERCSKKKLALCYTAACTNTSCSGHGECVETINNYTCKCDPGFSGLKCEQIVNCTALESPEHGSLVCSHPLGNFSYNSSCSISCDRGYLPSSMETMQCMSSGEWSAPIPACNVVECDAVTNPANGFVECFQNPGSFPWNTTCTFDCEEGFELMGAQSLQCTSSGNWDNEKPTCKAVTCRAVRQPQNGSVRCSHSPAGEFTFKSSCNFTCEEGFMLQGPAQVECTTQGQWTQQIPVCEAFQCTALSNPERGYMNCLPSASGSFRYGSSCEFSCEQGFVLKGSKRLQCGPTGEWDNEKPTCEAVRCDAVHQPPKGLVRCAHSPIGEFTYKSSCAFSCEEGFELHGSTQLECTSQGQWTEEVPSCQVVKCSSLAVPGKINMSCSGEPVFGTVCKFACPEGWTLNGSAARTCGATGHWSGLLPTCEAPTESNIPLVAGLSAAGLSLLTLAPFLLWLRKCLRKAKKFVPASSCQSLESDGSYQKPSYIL
structure (smiles),measurement,setting,value
Oc1cccc2cccnc12,AC50,[1],1.03 µM (active)
same,AC50,[2],0.331 µM (active)
same,AC50,[3],2.14 µM (active)
same,AC50,[4],2.78 µM (active)
same,AC50,[5],2.13 µM (active)
same,AC50,[6],3.68 µM (active)
same,AC50,[7],2.35 µM (active)
same,AC50,[8],2 µM (active)
same,AC50,[9],2.46 µM (active)
same,AC50,[10],2.74 µM (active)
same,outcome,"CD40, CD40 (gene 958)",inactive
same,outcome,[11],inactive
same,outcome,[12],inactive
same,outcome,[13],inactive
same,outcome,[14],inactive
same,outcome,[15],inactive
same,AC50,[16],11.4 µM (active)
same,outcome,[17],inactive
CC(C)(c1ccccc1)c1ccc(O)c(C(C)(C)c2ccccc2)c1,AC50,[1],2.79 µM (active)
same,AC50,[2],3.74 µM (active)
same,AC50,[3],3.68 µM (active)
same,AC50,[4],2.33 µM (active)
same,AC50,[5],4.02 µM (active)
same,AC50,[6],2.17 µM (active)
same,AC50,[7],2.83 µM (active)
same,AC50,[8],4.19 µM (active)
same,AC50,[9],2.41 µM (active)
same,AC50,[10],2.85 µM (active)
same,AC50,"CD40, CD40 (gene 958)",12.3 µM (active)
same,AC50,[12],12 µM (active)
same,AC50,[13],12.7 µM (active)
same,AC50,[14],11.1 µM (active)
same,AC50,[15],10.1 µM (active)
same,outcome,[16],inactive
same,AC50,[18],9.66 µM (active)
same,AC50,[17],12.6 µM (active)
CCSC(C)CC1CC(=O)C(C(CC)=NOC/C=C/Cl)=C(O)C1 (configuration not stated),outcome,[1],inactive
same,outcome,[2],inactive
same,outcome,[3],inactive
same,outcome,[4],inactive
same,outcome,[5],inactive
same,outcome,[6],inactive
same,outcome,[7],inactive
same,outcome,[8],inactive
same,outcome,[9],inactive
same,outcome,[10],inactive
same,outcome,"CD40, CD40 (gene 958)",inactive
same,outcome,[11],inactive
same,AC50,[12],0.0903 µM (active)
same,outcome,[13],inactive
same,outcome,[14],inactive
same,outcome,[15],inactive
same,outcome,[16],inactive
same,outcome,[17],inactive
C[C@@H]1C[C@@H]([C@H](O)CC2CC(=O)NC(=O)C2)C(=O)[C@@H](C)C1,AC50,[1],0.915 µM (active)
same,AC50,[2],2.9 µM (active)
same,AC50,[3],7.24 µM (active)
same,AC50,[4],11.6 µM (active)
same,AC50,[5],31.2 µM (active)
same,AC50,[6],8.4 µM (active)
same,AC50,[7],2.79 µM (active)
same,AC50,[8],0.991 µM (active)
same,AC50,[9],4.67 µM (active)
same,AC50,[10],13.2 µM (active)
same,AC50,"CD40, CD40 (gene 958)",3.35 µM (active)
same,AC50,[11],1.77 µM (active)
same,AC50,[12],6.73 µM (active)
same,AC50,[13],6.14 µM (active)
same,AC50,[14],5.63 µM (active)
same,AC50,[15],7.05 µM (active)
same,AC50,[16],5.67 µM (active)
same,AC50,[18],4.48 µM (active)
same,AC50,[17],17.9 µM (active)
CC(=O)[O][Hg][c]1ccccc1,AC50,[1],0.511 µM (active)
same,AC50,[2],0.183 µM (active)
same,AC50,[3],0.467 µM (active)
same,AC50,[4],0.617 µM (active)
same,AC50,[5],0.707 µM (active)
same,AC50,[6],0.148 µM (active)
same,AC50,[7],0.146 µM (active)
same,AC50,[9],0.189 µM (active)
same,AC50,[10],0.625 µM (active)
same,AC50,"CD40, CD40 (gene 958)",1.62 µM (active)
same,AC50,[11],3.35 µM (active)
same,AC50,[12],6.47 µM (active)
same,AC50,[13],1.09 µM (active)
same,AC50,[14],1.25 µM (active)
same,AC50,[15],1.7 µM (active)
same,AC50,[16],0.149 µM (active)
same,AC50,[17],1.99 µM (active)
O=c1[nH]c(=O)[nH]c(=O)[nH]1,outcome,[1],inactive
same,outcome,[2],inactive
same,outcome,[3],inactive
same,outcome,[4],inactive
same,outcome,[5],inactive
same,outcome,[6],inactive
same,outcome,[7],inactive
same,outcome,[8],inactive
same,outcome,[9],inactive
same,outcome,[10],inactive
same,outcome,"CD40, CD40 (gene 958)",inactive
same,outcome,[11],inactive
same,outcome,[12],inactive
same,outcome,[13],inactive
same,outcome,[14],inactive
same,outcome,[15],inactive
same,outcome,[16],inactive
same,outcome,[17],inactive
ClC(Cl)=C(Cl)C(Cl)=C(Cl)Cl,outcome,[1],inactive
same,AC50,[2],0.435 µM (active)
same,AC50,[3],32.4 µM (active)
same,AC50,[4],34.1 µM (active)
same,AC50,[5],20 µM (active)
same,AC50,[6],26.9 µM (active)
same,AC50,[7],29.2 µM (active)
same,AC50,[8],20 µM (active)
same,AC50,[9],28.9 µM (active)
same,outcome,[10],inactive
same,AC50,"CD40, CD40 (gene 958)",31.4 µM (active)
same,outcome,[11],inactive
same,outcome,[12],inactive
same,AC50,[13],3.97 µM (active)
same,AC50,[14],31 µM (active)
same,outcome,[15],inactive
same,outcome,[16],inactive
same,AC50,[18],32.1 µM (active)
same,AC50,[17],33.2 µM (active)

# — PubChem BioAssay (EPA / NIEHS)
